According to PubChem BioAssay:
Activity calls are given as the source filed them.

Assays:
[1] = E. coli DRC41 culture turbidity changes, primary screen, E. coli filamentation inducer project, strain DRC41, OD650, 48 h (AID 1152);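 note: E. coli MC1000 strain DRC41 lacking acrAB efflux pump and sulA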; settings: E. coli DRC41 (acrAB sulA), higher = more signal, called active from +8 up or from −8 down
[2] = small-molecule binders of probe aLefty1, primary screen, biochemical, small-molecule microarray, 635/667 nm fluorescence (AID 1153); settings: higher = more signal;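 note: score merges spot fluorescence with signal-to-noise ratio from the scanned slide images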
[3] = PSAC antagonists in infected red cells, primary screen, cell-based, P. falciparum Indochina, OD700, 1 h (AID 1154); settings: P. falciparum Indochina infected RBC osmotic lysis, higher = more signal, called active from +8 up or from −8 down
[4] = PSAC antagonists in infected red cells, primary screen, cell-based, P. falciparum Indochina, OD700, 2 h (AID 1155);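 note: lysis reports solute entry through the parasite surface anion channel PSAC; channel blockers reduce lysis of infected cells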; settings: P. falciparum Indochina infected erythrocytes, osmotic lysis OD700; higher = more signal, called active from +8 up or from −8 down
[5] = osmotic lysis modulators in infected erythrocytes, primary screen, PSAC antagonist project, cell-based, P. falciparum Indochina, OD700, 3 h (AID 1156); settings: higher = more signal, called active from +8 up or from −8 down
[6] = PSAC antagonists in infected red cells, primary screen, cell-based, P. falciparum Indochina, OD700, 18 h (AID 1157); settings: P. falciparum Indochina infected erythrocytes, osmotic lysis OD700, 18 h; higher = more signal, called active from +8 up or from −8 down
[7] = modulators of S6 phosphorylation in cells, primary screen, cell-based, A549, cytoblot, luminescence, serum-stimulated (AID 1158); settings: A549 phospho-S6 cytoblot, 5 h, higher = more signal;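 note: serum-stimulated A549 lung adenocarcinoma cells; signal is phosphorylated S6 detected by cytoblot immunostaining with HRP secondary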
[8] = molecular target: NADPH oxidase 2 (Homo sapiens) (UniProt P04839); experiment: NOX2-dependent H2O2 signal modulators, primary screen, NOX inhibitor project, cell-based, HEK293-NOX2, PMA-stimulated, Amplex Red fluorescence (AID 1159); settings: 45 min, higher = more signal, called active from +8 up or from −8 down; note: test concentration not given here
[9] = molecular target: NADPH oxidase 4 (Homo sapiens) (UniProt Q9NPH5); experiment: NOX4-dependent H2O2 signal modulators, primary screen, NOX inhibitor project, cell-based, HEK293-NOX4, tetracycline-induced, Amplex Red fluorescence (AID 1160); settings: 45 min, higher = more signal, called active from +8 up or from −8 down
[10] = molecular target: NADPH oxidase 5 (Homo sapiens) (UniProt Q96PH1); experiment: NOX5-dependent H2O2 signal modulators, primary screen, NOX inhibitor project, cell-based, HEK293-NOX5, Amplex Red fluorescence (AID 1161); settings: HEK293-NOX5, ionomycin, 45 min, higher = more signal
Chain of NADPH oxidase 5 (Homo sapiens) (Q96PH1 whole entry, looked up): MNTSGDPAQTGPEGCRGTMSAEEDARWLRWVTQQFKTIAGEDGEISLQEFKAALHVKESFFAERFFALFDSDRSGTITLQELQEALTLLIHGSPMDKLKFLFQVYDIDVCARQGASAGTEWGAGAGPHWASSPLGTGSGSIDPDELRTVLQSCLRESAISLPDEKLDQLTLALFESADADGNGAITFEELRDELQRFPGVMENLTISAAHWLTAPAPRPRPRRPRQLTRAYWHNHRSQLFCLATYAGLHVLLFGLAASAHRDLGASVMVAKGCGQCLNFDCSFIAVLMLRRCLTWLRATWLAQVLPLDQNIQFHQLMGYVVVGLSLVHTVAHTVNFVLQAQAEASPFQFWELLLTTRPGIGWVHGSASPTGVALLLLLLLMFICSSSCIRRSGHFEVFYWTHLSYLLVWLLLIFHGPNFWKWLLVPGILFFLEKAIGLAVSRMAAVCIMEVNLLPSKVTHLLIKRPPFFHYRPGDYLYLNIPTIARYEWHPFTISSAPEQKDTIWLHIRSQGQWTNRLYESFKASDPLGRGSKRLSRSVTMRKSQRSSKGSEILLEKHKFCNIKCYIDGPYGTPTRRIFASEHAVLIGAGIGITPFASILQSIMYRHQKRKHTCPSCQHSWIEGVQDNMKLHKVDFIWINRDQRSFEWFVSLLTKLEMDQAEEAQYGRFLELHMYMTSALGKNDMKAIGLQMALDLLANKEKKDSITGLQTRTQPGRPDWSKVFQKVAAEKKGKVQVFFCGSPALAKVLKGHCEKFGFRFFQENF

Chain of NADPH oxidase 4 (Homo sapiens) (Q9NPH5 whole entry, looked up): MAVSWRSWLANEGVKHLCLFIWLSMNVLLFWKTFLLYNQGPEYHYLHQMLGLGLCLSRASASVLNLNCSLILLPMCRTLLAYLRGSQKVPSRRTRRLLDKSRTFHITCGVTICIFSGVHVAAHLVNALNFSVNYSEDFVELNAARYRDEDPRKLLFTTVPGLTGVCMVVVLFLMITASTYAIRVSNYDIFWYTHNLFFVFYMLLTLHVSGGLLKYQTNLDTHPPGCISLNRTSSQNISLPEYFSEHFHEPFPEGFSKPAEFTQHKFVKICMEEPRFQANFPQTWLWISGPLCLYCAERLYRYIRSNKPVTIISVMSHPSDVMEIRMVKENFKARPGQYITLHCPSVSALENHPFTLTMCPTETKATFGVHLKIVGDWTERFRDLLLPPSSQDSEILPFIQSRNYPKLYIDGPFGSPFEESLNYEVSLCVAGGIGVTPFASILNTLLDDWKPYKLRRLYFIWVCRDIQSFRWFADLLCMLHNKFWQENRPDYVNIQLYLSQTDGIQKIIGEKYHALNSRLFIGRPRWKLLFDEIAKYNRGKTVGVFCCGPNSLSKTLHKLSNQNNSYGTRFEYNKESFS
Chain of NADPH oxidase 2 (Homo sapiens) (P04839 whole entry, looked up): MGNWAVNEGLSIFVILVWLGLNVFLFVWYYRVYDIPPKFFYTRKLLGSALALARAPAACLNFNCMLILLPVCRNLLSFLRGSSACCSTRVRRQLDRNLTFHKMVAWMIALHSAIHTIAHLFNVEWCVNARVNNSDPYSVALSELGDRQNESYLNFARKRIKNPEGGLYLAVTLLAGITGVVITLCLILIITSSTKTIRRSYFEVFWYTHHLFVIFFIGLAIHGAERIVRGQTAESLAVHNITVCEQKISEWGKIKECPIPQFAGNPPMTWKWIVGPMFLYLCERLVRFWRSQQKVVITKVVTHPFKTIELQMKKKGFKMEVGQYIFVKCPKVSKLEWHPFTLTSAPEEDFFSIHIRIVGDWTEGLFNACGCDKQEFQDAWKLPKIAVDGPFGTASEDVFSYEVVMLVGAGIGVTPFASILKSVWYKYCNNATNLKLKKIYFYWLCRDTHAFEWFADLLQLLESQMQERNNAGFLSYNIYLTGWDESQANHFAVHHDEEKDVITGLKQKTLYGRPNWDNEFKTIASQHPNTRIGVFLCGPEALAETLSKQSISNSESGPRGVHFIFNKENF

SMILES | z-score [1] | composite z-score [2] | z-score [3] | z-score [4] | z-score [5] | z-score [6] | z-score [7] | z-score [8] | z-score [9] | z-score [10]
CCCNC(=O)[C@@]1(c2ccc([N+](=O)[O-])cc2)CC(=O)N(CC23CC4CC(CC(C4)C2)C3)[C@@H]1c1ccc(CO)cc1I | 0.0121 (inactive) | 0.181 | 26 (active) | 13.3 (active) | 1.82 (inactive) | 1.87 (inactive) | -0.151 | 1.15 (inactive) | -0.037 (inactive) | 2.21
O[C@@H](Cc1ccccc1)[C@@H](/C=C/c1ccccc1)NCc1ccccc1Br | 0.955 (inactive) | 0.0927 | 1.18 (inactive) | 0.411 (inactive) | 1.35 (inactive) | 0.205 (inactive) | 0.747 | -0.175 (inactive) | 0.272 (inactive) | -0.921
C#C[C@H](O[Si](C#CCCCCCC)(C(C)C)C(C)C)c1ccccc1 | 0.79 (inactive) | -0.468 | 0.486 (inactive) | -0.227 (inactive) | -0.177 (inactive) | 0.433 (inactive) | 0.482 | -1.09 (inactive) | -0.782 (inactive) | -1.97
C[N+](C)(C)CCCC[C@@H]1NC(=O)[C@H]2C[C@@H](C(=O)O)[C@@H](c3cccc(OCCO)c3)N2C1=O | -0.0215 (inactive) | 1.69 | 1.15 (inactive) | 0.729 (inactive) | -1.43 (inactive) | 0.252 (inactive) | 0.743 | 0.114 (inactive) | 0.0916 (inactive) | 0.986
CCCCN1CC=CC23O[C@@H]4C=CCCOC(=O)C4[C@H]2C(=O)N(CCCO)[C@@H]3C1=O (stereo not given in full) | 0.62 (inactive) | -0.321 | 0.158 (inactive) | -1.01 (inactive) | 0.224 (inactive) | -1.34 (inactive) | 0.243 | -0.168 (inactive) | -1.73 (inactive) | -1.34
CN(C)CCCC[C@@H]1NC(=O)[C@@H]2C[C@H](C(=O)NCc3ccc(F)cc3)[C@H](c3cccc(OCCO)c3)N2C1=O | -0.179 (inactive) | 0.19 | 5.87 (inactive) | 0.995 (inactive) | -1.39 (inactive) | 0.546 (inactive) | 0.612 | 1.85 (inactive) | 1.37 (inactive) | 1.55
CC1(C)C(=O)C(c2ccccc2)=C2CN3C(=O)N(CCc4ccccc4)C(=O)C3(Cc3ccccc3)C=C21 (stereo not given) | -1.23 (inactive) | 0.647 | 2.06 (inactive) | 0.541 (inactive) | 0.483 (inactive) | 0.861 (inactive) | -0.196 | -0.147 (inactive) | 0.405 (inactive) | -1.62
O=C1C[C@@](C(=O)O)(c2ccc([N+](=O)[O-])cc2)[C@@H](c2ccc(CO)cc2I)N1C1CCCCC1 | 1.52 (inactive) | 0.208 | 17.5 (active) | 2.77 (inactive) | 3.02 (inactive) | 0.202 (inactive) | 1.84 | 1.46 (inactive) | -2.82 (inactive) | -1.78
COc1ccc([Si](C)(C)[C@H]2[C@H](CCO)O[C@@]3(C(=O)N(Cc4cccc(N5C(=O)c6cccc7cccc5c67)c4)c4ccccc43)[C@@H]2C)cc1 | 0.0084 (inactive) | -0.012 | 1.54 (inactive) | 2.2 (inactive) | 0.712 (inactive) | 1.31 (inactive) | 1.26 | -0.139 (inactive) | 0.61 (inactive) | 1.6
CO[C@H]1O[C@H](CO)[C@@H](OC(=O)Nc2ccccc2-c2ccccc2)[C@H](OC(=O)Nc2ccccc2-c2ccccc2)[C@H]1OC(=O)Nc1ccccc1-c1ccccc1 | 0.236 (inactive) | 0.427 | 3.93 (inactive) | 1.27 (inactive) | -0.623 (inactive) | 1.16 (inactive) | 0.311 | 1.26 (inactive) | -0.874 (inactive) | -0.439
CCOC(=O)C=Cc1cccc(OC)c1O | -0.572 (inactive) | -0.184 | 21.2 (active) | 2.21 (inactive) | 0.957 (inactive) | -1.28 (inactive) | 1.73 | -5.37 (inactive) | -5.92 (inactive) | -6.34
O=C(NCC(O)CO)[C@]1(CCS(=O)(=O)c2ccccc2)N=C(c2ccc(OCCCO)cc2)O[C@@H]1c1ccccc1 (stereo not given in full) | -0.374 (inactive) | 0.0371 | 25.6 (active) | 6.78 (inactive) | 1.61 (inactive) | 0.987 (inactive) | -0.516 | 1.4 (inactive) | 0.762 (inactive) | -0.186
C=CCN1C(=O)[C@@]2(O[C@@H](CCO)[C@H]([Si](C)(C)c3ccc(OC)cc3)[C@H]2C)c2cc(N3C(=O)COc4ccccc43)ccc21 | -0.37 (inactive) | 0.0012 | 24.5 (active) | 11.4 (active) | -0.122 (inactive) | 2.68 (inactive) | 0.175 | -0.548 (inactive) | -0.111 (inactive) | 0.0948
CCCNC(=O)[C@@]1(C)c2ccccc2C(=O)N(Cc2cc(F)cc(C(F)(F)F)c2)[C@H]1c1ccc(CO)cc1 | 0.119 (inactive) | -0.252 | 7.04 (inactive) | 0.576 (inactive) | 1.03 (inactive) | 0.644 (inactive) | 0.324 | -1.29 (inactive) | -1.51 (inactive) | -2.07
C[C@]1(C(=O)NCC(F)(F)F)c2ccccc2C(=O)N(Cc2cc(F)cc(C(F)(F)F)c2)[C@H]1c1ccc(CO)cc1 | -0.436 (inactive) | -0.355 | 4.43 (inactive) | -0.263 (inactive) | 2.21 (inactive) | -0.682 (inactive) | 2.24 | -0.779 (inactive) | -2.9 (inactive) | -3.61
C=C(CCCC)C(=O)CC[C@H](OC(=O)c1ccccc1-c1ccccc1C(=O)O)c1ccc(CO)o1 | -0.002 (inactive) | -0.0984 | 1.69 (inactive) | 0.241 (inactive) | 1.2 (inactive) | 0.16 (inactive) | -0.16 | 0.333 (inactive) | -0.269 (inactive) | -1.15
CN(C)CCCCNC(=O)[C@@H]1C[C@@H]2C(=O)N[C@@H](CCCCN)C(=O)N2[C@@H]1c1cccc(OCCO)c1 | -0.389 (inactive) | 0.837 | 2.51 (inactive) | 0.337 (inactive) | -1.21 (inactive) | -0.0182 (inactive) | -0.446 | 1.36 (inactive) | 1.05 (inactive) | 1.43
CN1C(=O)C2C(C1=O)C1C=C(c3ccc(CO)cc3)C2C(C2CC2)N1Cc1cc2c(cc1Br)OCO2 (stereo not given) | -0.515 (inactive) | 0.464 | 19.5 (active) | 3.1 (inactive) | 1.2 (inactive) | -0.898 (inactive) | 1.05 | -1.18 (inactive) | -1.04 (inactive) | -0.488
Oc1ccc2cc[n+](Cc3cccc(OC(F)(F)F)c3)cc2c1 | 0.444 (inactive) | -0.606 | 0.0313 (inactive) | -0.0655 (inactive) | 0.621 (inactive) | -0.236 (inactive) | -0.522 | -1.93 (inactive) | -0.554 (inactive) | -0.3
C=C(CCCC)/C(=C/C[C@H](OC(C)=O)c1ccc(CO)o1)c1cc(C(=O)OC)ccc1OC | 0.302 (inactive) | -0.0501 | 1.99 (inactive) | -0.526 (inactive) | 1.62 (inactive) | -2.02 (inactive) | 1.61 | -0.764 (inactive) | -0.262 (inactive) | -1.54
CC1CC/C=C\[C@H]2OC34C=CCN(c5ccc6ccccc6c5)C(=O)[C@H]3N(CCCCCO)C(=O)[C@@H]4C2C(=O)O1 (stereo not given in full) | -0.557 (inactive) | -0.427 | 0.157 (inactive) | 0.222 (inactive) | -0.0324 (inactive) | 0.0382 (inactive) | 0.455 | 0.718 (inactive) | -0.265 (inactive) | 1.7
COc1ccc([Si](C)(C)[C@@H]2[C@@H](CCO)O[C@]3(C(=O)N(Cc4ccc(N5C(=O)c6cccc7cccc5c67)cc4)c4ccccc43)[C@H]2C)cc1 | 0.317 (inactive) | 0.0355 | 3.28 (inactive) | 3.22 (inactive) | 0.146 (inactive) | 2.22 (inactive) | -0.511 | 0.806 (inactive) | 0.417 (inactive) | 2.96
CC(=O)N1Cc2ccccc2C[C@@]2(N=C(c3ccc(OCCCO)cc3)O[C@H]2c2ccccc2)C1=O | 1.6 (inactive) | 1.29 | 24.1 (active) | 8.42 (active) | 2.76 (inactive) | 0.944 (inactive) | 2.14 | -4.15 (inactive) | 0.144 (inactive) | -2.86
Cc1ccc(S(=O)(=O)N2CC(C(=O)O)=CCC2c2ccccc2)cc1 (stereo not given) | -1.24 (inactive) | 0.0717 | 1.17 (inactive) | 1.1 (inactive) | 1.13 (inactive) | 0.879 (inactive) | -0.55 | -0.363 (inactive) | -1.02 (inactive) | -1.02
CC(=O)NCCCC[C@@H]1NC(=O)[C@@H]2C[C@H](C(=O)NCc3ccc(F)cc3)[C@H](c3ccc(O)cc3)N2C1=O | 0.921 (inactive) | -0.0601 | 1.63 (inactive) | 0.549 (inactive) | -1.64 (inactive) | 0.277 (inactive) | -0.0125 | 0.647 (inactive) | 0.059 (inactive) | 1.37
C=C(CCCC)C(=O)CC[C@@H](OC(=O)c1ccccc1-c1ccccc1C(=O)O)c1ccc(CO)o1 | -0.467 (inactive) | 0.379 | 1.6 (inactive) | 0.228 (inactive) | 1.19 (inactive) | 0.161 (inactive) | -0.946 | 1.35 (inactive) | -0.203 (inactive) | -0.475
